According to PubChem BioAssay:
Calls of active or inactive are those of the source.

How the values were obtained:
Albumin (Bos taurus) = Albumin (Bos taurus) (UniProt P02769); test: bovine serum albumin binders on microarray, profiling panel, artefact control for SMM control protein annotation, biochemical, small-molecule microarray, Alexa647 label, 635/667 nm fluorescence (AID 1118); settings: BSA-A647 binding, fluorescence 635 nm, higher = more signal;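 further: score merges 667 nm emission intensity and signal-to-noise per printed compound spot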
[1] = small-molecule microarray binders of probe aXIP, primary screen, biochemical, NeuroSMM set, 635/667 nm fluorescence (AID 1119); settings: higher = more signal, called active from +8 up or from −8 down;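 further: probe is the protein aXip251-270 applied at 1 µg/mL to compound-printed slides; binding of probe to printed compounds measured as 667 nm fluorescence plus signal to noise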
[2] = small-molecule binders of probe aNOTCH3, primary screen, biochemical, small-molecule microarray, 635/667 nm fluorescence (AID 1120); settings: higher = more signal;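 further: probe is a biotin-tagged antibody raised against NOTCH3 rather than NOTCH3 protein; score merges spot fluorescence near 667 nm with spot signal to noise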
[3] = small-molecule binders of probe aNOTCH2, primary screen, biochemical, small-molecule microarray, 635/667 nm fluorescence (AID 1121); settings: higher = more signal;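 further: score merges feature fluorescence read at 667 nm with its signal to noise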
[4] = target: Carbonic anhydrase 2 (Homo sapiens) (UniProt P00918); test: CAII small-molecule binders, profiling panel, biochemical, small-molecule microarray, Alexa647-labelled CAII (AID 1122); settings: CAII-A647 binding fluorescence, higher = more signal
[5] = COS7 lysate on small-molecule microarray, probe aHis, 635 nm (AID 1123); settings: COS7 cell lysate, fluorescence, higher = more signal;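 further: z-score combines 667nm fluorescence intensity with signal-to-noise per printed compound spot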
[6] = compound binding in COS7 lysate, probe aLAP1, primary screen, cell lysate, small-molecule microarray (AID 1124); settings: probe aLAP1, fluorescence, higher = more signal;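 further: lysate comes from COS7 cells expressing LAP1 and is applied at 0.3 µg/mL; score merges spot fluorescence near 667 nm with signal-to-noise over triplicate slides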
Sam68 (KHDRBS1) = test: Sam68 small-molecule binders, primary screen, biochemical, small-molecule microarray, 635 nm fluorescence (AID 1125); settings: small-molecule microarray binding, higher = more signal;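 further: score merges 667 nm channel intensity with signal to noise over triplicate slides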
[7] = test system: Chordin-like protein 2 (CHRDL2); test: CHRDL2 small-molecule binders, primary screen, biochemical, small-molecule microarray, 635 nm fluorescence (AID 1126); settings: small-molecule microarray binding, fluorescence 635 nm; higher = more signal;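 further: printed compound slides probed with Chrdl2 protein at 4 µg/mL for 1 h at 4 C; score merges 667 nm emission intensity with signal to noise over three replicate slides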
[8] = target: Concanavalin-A (Canavalia ensiformis) (UniProt P02866); test: ConA small-molecule binders, primary screen, artefact control for SMM control protein annotation, biochemical, small-molecule microarray, Alexa647 label, 635 nm (AID 1127); settings: ConA-A647 binding fluorescence, higher = more signal;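 further: z combines 667 nm emission intensity with signal-to-noise across three replicate slides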
[9] = anti-His antibody binders, primary screen, artefact control for SMM control protein annotation, biochemical, small-molecule microarray, 635 nm fluorescence (AID 1128); settings: anti-His Alexa647 antibody binding, higher = more signal;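 further: score merges feature fluorescence with signal-to-noise for each printed compound spot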
[10] = test system: Human papillomavirus type 1a E7 protein (residues 1-88); test: HPV1a E7 small-molecule binders, primary screen, biochemical, small-molecule microarray, residues 1-88, 635 nm (AID 1129); settings: small-molecule microarray binding, fluorescence 635 nm; higher = more signal
[11] = target: Focal adhesion kinase 1 (Homo sapiens) (UniProt Q05397); test: small-molecule microarray binders of FAK, primary screen, biochemical, 635/667 nm fluorescence, BSA, DTT (AID 1130); settings: PTK2 binding, 635 nm fluorescence, higher = more signal;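 further: composite of spot emission at 667 nm and signal to noise over triplicate slides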
[12] = test system: Fibrinogen (Alexa647-labelled); test: fibrinogen binders on compound microarrays, profiling panel, artefact control for SMM control-protein annotation, biochemical, small-molecule microarray, 635/667 nm fluorescence (AID 1131); settings: fibrinogen-A647 binding fluorescence, higher = more signal;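 further: z-score merges 667 nm fluorescence with per-spot signal-to-noise over triplicate slides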
[13] = target: Follistatin (Homo sapiens) (UniProt P19883); test: follistatin binders on small-molecule microarrays, primary screen, biochemical, small-molecule microarray, 635/667 nm fluorescence (AID 1132); settings: FST binding, 635 nm fluorescence, higher = more signal
[14] = target: Fibroblast growth factor 2 (Homo sapiens) (UniProt P09038); test: FGF2 binders on small-molecule microarrays, primary screen, biochemical, small-molecule microarray, 635/667 nm fluorescence (AID 1133); settings: small-molecule microarray binding, FGF2, fluorescence 635/667; higher = more signal
[15] = mitochondrial membrane potential change in A549 cells, profiling panel, cell-based, JC-1 fluorescence, basal, 24 h, 100 nL (AID 1138); settings: higher = more signal;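 further: A549 lung adenocarcinoma cells under basal conditions with no added stimulus; test concentration not given here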
Lefty1 = Lefty1 binders on small-molecule microarrays, primary screen, biochemical, small-molecule microarray, 635/667 nm fluorescence (AID 1139); settings: small-molecule microarray binding, fluorescence 635/667; higher = more signal
[16] = test system: wheat germ agglutinin (Triticum aestivum), Alexa647-labelled; test: wheat germ agglutinin binders on compound microarrays, profiling panel, artefact control for SMM control-protein annotation, biochemical, small-molecule microarray, 635/667 nm fluorescence (AID 1140); settings: WGA-A647 binding, 635 nm fluorescence, higher = more signal;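 further: score merges 667 nm feature emission with signal to noise over triplicate slides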
[17] = target: Luciferin 4-monooxygenase (Photinus pyralis) (UniProt P08659); test: firefly luciferase enzyme inhibitors, primary screen, biochemical, luminescence, purified enzyme, 2006 set (AID 1141); settings: SteadyGlo luminescence, 30 min, higher = more signal, called active from +8 up or from −8 down;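 further: cell-free assay with purified firefly luciferase at 100 ng per well in PBS; test concentration not given here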
Luciferin 4-monooxygenase (Photinus pyralis), sequence (P08659 whole entry, looked up): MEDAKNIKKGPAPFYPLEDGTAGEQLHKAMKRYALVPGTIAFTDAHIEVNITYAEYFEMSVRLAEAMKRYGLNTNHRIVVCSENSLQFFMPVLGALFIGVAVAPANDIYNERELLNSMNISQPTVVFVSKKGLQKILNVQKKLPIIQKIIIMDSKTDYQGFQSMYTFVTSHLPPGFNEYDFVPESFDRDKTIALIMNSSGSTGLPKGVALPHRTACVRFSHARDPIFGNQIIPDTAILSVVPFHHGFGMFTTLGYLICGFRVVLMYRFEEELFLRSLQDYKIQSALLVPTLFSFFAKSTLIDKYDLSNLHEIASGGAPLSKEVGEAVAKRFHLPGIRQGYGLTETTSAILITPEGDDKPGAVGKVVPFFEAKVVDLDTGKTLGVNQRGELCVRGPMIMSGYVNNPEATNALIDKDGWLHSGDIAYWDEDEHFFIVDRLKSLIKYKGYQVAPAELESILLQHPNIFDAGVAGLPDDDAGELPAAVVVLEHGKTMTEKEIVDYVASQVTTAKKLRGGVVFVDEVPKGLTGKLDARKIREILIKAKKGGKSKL

Follistatin (Homo sapiens), sequence (P19883 whole entry, looked up): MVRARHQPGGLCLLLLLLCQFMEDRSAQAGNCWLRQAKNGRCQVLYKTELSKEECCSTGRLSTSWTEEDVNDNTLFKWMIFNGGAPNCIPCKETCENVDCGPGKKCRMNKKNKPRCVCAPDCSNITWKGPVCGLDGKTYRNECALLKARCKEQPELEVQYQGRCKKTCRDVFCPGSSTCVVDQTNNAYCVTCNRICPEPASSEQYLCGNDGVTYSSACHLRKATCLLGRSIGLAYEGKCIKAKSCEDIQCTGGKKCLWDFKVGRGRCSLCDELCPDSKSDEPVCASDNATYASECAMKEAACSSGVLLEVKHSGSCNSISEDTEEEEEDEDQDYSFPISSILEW
Albumin (Bos taurus), sequence (P02769 whole entry, looked up): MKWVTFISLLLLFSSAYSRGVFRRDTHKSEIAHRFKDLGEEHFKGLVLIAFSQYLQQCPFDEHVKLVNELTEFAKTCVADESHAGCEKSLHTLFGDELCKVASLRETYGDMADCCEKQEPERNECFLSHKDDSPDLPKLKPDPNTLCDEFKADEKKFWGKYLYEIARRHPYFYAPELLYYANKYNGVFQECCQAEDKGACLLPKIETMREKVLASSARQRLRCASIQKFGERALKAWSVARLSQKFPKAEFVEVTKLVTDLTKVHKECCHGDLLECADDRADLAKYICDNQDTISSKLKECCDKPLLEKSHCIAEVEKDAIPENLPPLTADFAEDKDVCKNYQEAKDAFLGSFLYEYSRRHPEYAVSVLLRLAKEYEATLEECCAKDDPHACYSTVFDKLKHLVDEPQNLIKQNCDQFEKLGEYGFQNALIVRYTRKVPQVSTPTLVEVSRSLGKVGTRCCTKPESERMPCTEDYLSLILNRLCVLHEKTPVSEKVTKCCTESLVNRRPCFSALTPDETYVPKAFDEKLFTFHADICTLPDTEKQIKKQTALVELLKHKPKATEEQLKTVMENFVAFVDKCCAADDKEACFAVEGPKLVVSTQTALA
Focal adhesion kinase 1 (Homo sapiens), sequence (Q05397 whole entry, looked up): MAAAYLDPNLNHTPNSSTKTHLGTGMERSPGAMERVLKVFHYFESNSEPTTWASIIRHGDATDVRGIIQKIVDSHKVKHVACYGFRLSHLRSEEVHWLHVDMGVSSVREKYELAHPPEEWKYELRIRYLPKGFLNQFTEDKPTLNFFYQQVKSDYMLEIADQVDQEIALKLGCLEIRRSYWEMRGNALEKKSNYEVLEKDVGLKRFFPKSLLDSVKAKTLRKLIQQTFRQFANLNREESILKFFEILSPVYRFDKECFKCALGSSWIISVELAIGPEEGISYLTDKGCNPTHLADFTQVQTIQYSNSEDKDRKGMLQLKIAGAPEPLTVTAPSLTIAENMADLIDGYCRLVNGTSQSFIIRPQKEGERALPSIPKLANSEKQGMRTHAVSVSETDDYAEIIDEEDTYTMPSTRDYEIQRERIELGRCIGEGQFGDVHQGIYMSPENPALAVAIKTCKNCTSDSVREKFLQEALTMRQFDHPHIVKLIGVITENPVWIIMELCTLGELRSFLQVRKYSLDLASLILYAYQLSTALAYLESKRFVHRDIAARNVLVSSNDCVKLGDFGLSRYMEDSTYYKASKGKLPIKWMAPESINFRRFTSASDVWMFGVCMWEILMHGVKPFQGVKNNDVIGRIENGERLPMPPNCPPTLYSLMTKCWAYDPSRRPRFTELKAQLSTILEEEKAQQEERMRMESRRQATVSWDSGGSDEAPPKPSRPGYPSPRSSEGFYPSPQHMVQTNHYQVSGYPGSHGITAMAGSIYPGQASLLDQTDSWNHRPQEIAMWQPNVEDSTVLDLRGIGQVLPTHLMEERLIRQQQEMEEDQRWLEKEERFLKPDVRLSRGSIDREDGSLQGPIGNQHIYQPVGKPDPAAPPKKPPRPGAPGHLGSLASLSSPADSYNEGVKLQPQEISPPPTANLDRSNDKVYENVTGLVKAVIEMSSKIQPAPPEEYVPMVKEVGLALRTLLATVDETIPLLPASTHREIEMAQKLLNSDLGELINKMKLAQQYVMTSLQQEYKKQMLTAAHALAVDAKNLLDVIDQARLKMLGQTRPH
Concanavalin-A (Canavalia ensiformis), sequence (P02866 whole entry, looked up): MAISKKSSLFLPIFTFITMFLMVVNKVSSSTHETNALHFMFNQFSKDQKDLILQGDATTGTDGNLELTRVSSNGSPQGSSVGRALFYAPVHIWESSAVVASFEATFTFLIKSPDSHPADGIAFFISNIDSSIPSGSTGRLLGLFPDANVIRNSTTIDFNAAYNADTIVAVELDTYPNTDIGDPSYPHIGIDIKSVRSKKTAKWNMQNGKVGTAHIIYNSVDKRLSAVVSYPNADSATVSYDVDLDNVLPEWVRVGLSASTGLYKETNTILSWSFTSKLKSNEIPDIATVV
Fibroblast growth factor 2 (Homo sapiens), sequence (P09038 whole entry, looked up): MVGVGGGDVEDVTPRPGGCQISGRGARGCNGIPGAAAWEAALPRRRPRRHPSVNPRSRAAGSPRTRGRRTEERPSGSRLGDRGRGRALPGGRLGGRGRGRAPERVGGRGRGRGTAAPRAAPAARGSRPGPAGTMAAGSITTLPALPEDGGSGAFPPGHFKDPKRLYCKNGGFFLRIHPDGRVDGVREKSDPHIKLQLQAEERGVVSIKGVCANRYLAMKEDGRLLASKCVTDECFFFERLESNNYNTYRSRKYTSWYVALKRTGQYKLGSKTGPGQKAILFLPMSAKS

| SMILES | composite z-score (Albumin (Bos taurus)) | composite Z-score [1] | composite z-score [2] | composite z-score [3] | composite z-score [4] | composite z-score [5] | composite z-score [6] | composite z-score (Sam68 (KHDRBS1)) | composite z-score [7] | composite z-score [8] | composite z-score [9] | composite z-score [10] | composite z-score [11] | composite z-score [12] | composite z-score [13] | composite z-score [14] | z-score [15] | composite z-score (Lefty1) | composite z-score [16] | z-score [17] |
| --- | --- | --- | --- | --- | --- | --- | --- | --- | --- | --- | --- | --- | --- | --- | --- | --- | --- | --- | --- | --- |
| COc1ccc(OC[C@H]2Cc3c(-c4ccccc4)nc4c(c3CO2)CN(CCOc2ccccc2)CC4)cc1 | 0.445 | 0.812 (inactive) | 0.0562 | -0.108 | 0.234 | 0.678 | 0.379 | 1.07 | 0.419 | 1.08 | 1.78 | 0.928 | 0.169 | 0.811 | 0.923 | 0.596 | 0.774 | 1.25 | 0.387 | -0.356 (inactive) |
| Cc1cc2c(nc1C)CCCN2CC(O)CN1CCN(C)CC1 (stereo not given) | -0.562 | 1.03 (inactive) | -0.0636 | -0.149 | 0.622 | 0.387 | 0.289 | 0.693 | 0.731 | 1.02 | 1.51 | 0.1 | 0.648 | -0.702 | 0.936 | 0.688 | 0.63 | 0.409 | 1.02 | 0.246 (inactive) |
| Cc1ccc(S[C@]2(C(=O)O)CC(=O)N(Cc3ccccc3)[C@@H]2c2ccc(CO)cc2I)cc1 | 0.258 | -0.523 (inactive) | -0.206 | -0.13 | 0.701 | 0.921 | 0.223 | 0.21 | 0.347 | 0.883 | 2.86 | 0.242 | 0.284 | 0.186 | 0.023 | -0.697 | 0.305 | -0.69 | 0.189 | -0.57 (inactive) |
| CC(=O)OC[C@H]1O[C@H](CCON=C(C)CCN2CCc3nc(-c4ccccc4)c(-c4ccccc4)cc3C2)C=C[C@@H]1OC(C)=O | 0.768 | 0.607 (inactive) | 0.146 | -0.0877 | 0.181 | 0.761 | 0.466 | 0.975 | -0.0682 | -0.0278 | -0.437 | 0.0723 | 0.186 | 0.476 | 0.129 | -0.138 | 1.15 | 0.172 | 0.563 | 0.938 (inactive) |
| CO[C@@H]1COC(=O)CC=C[C@@H](C)[C@@H]2C=C[C@H](O)[C@@H](COC(=O)CCC[C@H]1C)O2 | -0.203 | 0.135 (inactive) | 0.0319 | -0.184 | -0.455 | -1.2 | 0.0206 | 0.0503 | 1.3 | -0.239 | 1.59 | -0.442 | -0.382 | -0.478 | 1.06 | 1.3 | -0.992 | 1.08 | -0.0297 | 0.732 (inactive) |
| CC(C)CON=C1C[C@@H](O)[C@@H](O)[C@@H]2[C@@H]3C(=O)N(C[C@@H]4CCCO4)C(=O)[C@@H]3CC[C@H]12 | -0.3 | -0.311 (inactive) | -0.101 | -0.0659 | 0.0765 | 0.737 | -0.193 | 0.697 | -0.0163 | 0.12 | 0.361 | 0.625 | 0.0201 | 0.286 | 0.268 | 0.911 | -0.786 | 0.541 | 0.0098 | 1.01 (inactive) |
